In paper PMC4336329 (PLoS ONE, 2015):
The whole screen tested about 310,000 compounds, of which about 14,000 (4.5%) showed an effect of 50% or more. Effects have a minus sign here. What follows is part of a selection rich in strong results, with near analogues and random picks from the rest.

target: human ether-à-go-go-related gene (hERG) potassium channel (human, UniProt Q12809); assay: primary screen, population patch clamp on CHO cells stably expressing hERG; higher = less effect of the substance
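Further: peak tail current of the secondary pulse compared with the same well before compound.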

human ether-à-go-go-related gene (hERG) potassium channel, sequence (Q12809 whole entry, looked up): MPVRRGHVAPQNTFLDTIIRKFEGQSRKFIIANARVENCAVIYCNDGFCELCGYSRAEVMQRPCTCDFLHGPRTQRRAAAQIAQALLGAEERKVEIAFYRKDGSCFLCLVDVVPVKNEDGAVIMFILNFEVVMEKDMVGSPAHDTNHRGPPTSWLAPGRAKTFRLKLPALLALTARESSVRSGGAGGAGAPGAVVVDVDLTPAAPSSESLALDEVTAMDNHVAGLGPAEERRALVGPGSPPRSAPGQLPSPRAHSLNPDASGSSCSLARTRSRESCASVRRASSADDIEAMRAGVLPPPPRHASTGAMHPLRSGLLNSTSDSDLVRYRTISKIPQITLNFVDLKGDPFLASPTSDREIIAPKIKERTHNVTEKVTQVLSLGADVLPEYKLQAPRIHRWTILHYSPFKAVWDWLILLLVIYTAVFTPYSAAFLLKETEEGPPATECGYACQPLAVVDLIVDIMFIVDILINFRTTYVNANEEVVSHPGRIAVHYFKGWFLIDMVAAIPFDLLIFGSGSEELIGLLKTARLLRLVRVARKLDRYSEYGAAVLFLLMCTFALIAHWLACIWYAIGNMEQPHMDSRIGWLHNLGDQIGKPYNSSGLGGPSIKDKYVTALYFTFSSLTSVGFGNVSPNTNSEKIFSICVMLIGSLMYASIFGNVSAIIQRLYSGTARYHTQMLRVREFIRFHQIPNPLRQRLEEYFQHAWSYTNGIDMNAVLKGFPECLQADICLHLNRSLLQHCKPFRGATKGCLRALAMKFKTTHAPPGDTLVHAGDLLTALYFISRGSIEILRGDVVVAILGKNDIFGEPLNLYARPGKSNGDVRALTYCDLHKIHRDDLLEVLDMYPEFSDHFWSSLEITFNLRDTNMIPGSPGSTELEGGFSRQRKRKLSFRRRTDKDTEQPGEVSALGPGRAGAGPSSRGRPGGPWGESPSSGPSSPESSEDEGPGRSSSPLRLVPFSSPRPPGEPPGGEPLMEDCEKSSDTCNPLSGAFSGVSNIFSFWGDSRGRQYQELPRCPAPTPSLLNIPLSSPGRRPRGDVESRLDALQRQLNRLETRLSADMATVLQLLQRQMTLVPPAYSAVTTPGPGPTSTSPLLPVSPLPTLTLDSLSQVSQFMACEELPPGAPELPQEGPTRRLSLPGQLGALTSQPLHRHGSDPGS

| SMILES | hERG current change (%, negative = inhibition) at 10uM [%] |
| --- | --- |
| CCOC(=O)N1CCN(C(=O)Nc2cccc(Cl)c2)CC1 | 2.81 |
| CNCCCC1c2ccccc2C=Cc2ccccc21.Cl | 13.2 |
| COc1ccc(N(CC(=O)N2CCN(Cc3ccc4c(c3)OCO4)CC2)S(C)(=O)=O)cc1OC | 9.47 |
| COc1ccc(Cl)cc1NC(=O)c1nnn(CC(=O)Nc2ccc(OC)c(OC)c2)c1N | 15.1 |
| CCOC(=O)Cc1csc(NC(=O)Cc2ccccc2)n1 | 1.37 |
| Cc1cc(C)c2c(N)c(C(=O)NC3CC3)sc2n1 | 8.51 |
| O=C(CSc1nnc2scc(-c3ccccc3)n12)Nc1nsc(-c2ccccc2)n1 | -40.1 |
| COc1ccc(NC(=O)c2ccc(-n3c(C)ccc3C)cc2)c(OC)c1 | -24.3 |
| CCc1ccccc1S(=O)(=O)Cc1ccc(C(=O)NCC2CCCO2)o1 (stereo not drawn) | -23 |
| CCN1CCCC1CNCc1cc(OC)c(OC)c(OC)c1.Cl (stereo not drawn) | 1.63 |
| Cc1ccc(C(=O)OCC(=O)NC(=O)NCc2ccccc2)cc1C | 7.95 |
| O=C(c1ccc(C(F)(F)F)cc1)C1CCCN(Cc2cccn2-c2ncccn2)C1 (stereo not drawn) | -80.3 |
| Cn1c(=O)[nH]c(=O)c2c1nc(N1CCCC1)n2CCCSc1nc2ccccc2o1 | -25.4 |
| CCOc1cnc(C(=O)NNC(=O)c2ccccc2Br)o1 | 11 |
| Cc1ncc(CN2CCCC(C(=O)Nc3ccc(-c4cccc(F)c4)cc3)C2)n1C (stereo not drawn) | -69.5 |
| CCc1ccccc1NC(=O)CC1SCCNC1=O (stereo not drawn) | 26.3 |
| O=C(c1cnc2n(c1=O)CCS2)N1CCN(C(c2ccccc2)c2ccc(Cl)cc2)CC1 (stereo not drawn) | -52.4 |
| CCN(CC(=O)NCc1cccs1)S(=O)(=O)c1cccc(Br)c1 | 11.9 |
| Cc1cc(N2CCN(C)CC2)nc2ccc(NC(=O)CCC3CCCC3)cc12 | -74.6 |
| CCCCCCOC(=O)C(C#N)c1nc2ccccc2nc1N1CCOCC1 (stereo not drawn) | 1.23 |
| Cc1cc(CN(C)C(=O)C2CCC(=O)N(CCc3cccc(F)c3)C2)on1 (stereo not drawn) | 9.94 |
| Cc1cc(Br)ccc1SCC(=O)OCC(=O)N1CCN(C(=O)c2ccco2)CC1 | -66.8 |
| COc1ccc(CCC(=O)Nc2ccc(N3CCOCC3)cc2)cc1 | -12.9 |
| Cc1ccc(N2CC(C(=O)NCCc3ccc(S(N)(=O)=O)cc3)CC2=O)cc1 (stereo not drawn) | 22.5 |
